Data: PubChem BioAssay (NCATS)
Records with an inconclusive call do not appear. A call without a number means that no potency is given here. Active and inactive are the calls of the source. The call rests on the fitted dose curve; in most records, active means well fitted curve in the direction sought with a large enough effect; inconclusive means small, poorly fitted or top-dose-only effect, or another doubt; inactive means no such curve, though single readings can be large; an effect the other way counts as inactive or inconclusive.

Tests used:
[1] = Primary qHTS for inhibitors of nuclear receptor binding SET domain protein 2 (NSD2) in an isogenic RCH-ACV NSD2 p.E1099K mutant (9B) (AID 1645876); details: RCH-ACV NSD2 E1099K (9B) viability, CellTiter-Glo, 72 h; series mostly up to 44.9 µM; further: nearly all actives have a fitted effect of over 70% in size; further: potency means the concentration at half of the fitted maximal effect
[2] = Primary qHTS for inhibitors of nuclear receptor binding SET domain protein 2 (NSD2) in an RCH-ACV wild type WT cells (2C) (AID 1645877); details: RCH-ACV (leukaemia line) NSD2 WT (2C) viability, CellTiter-Glo, 72 h; series mostly up to 44.9 µM; further: nearly all actives have a fitted effect of over 70% in size; further: potency means the concentration at half of the fitted maximal effect
[3] = molecular target: Glutathione peroxidase 1 (Homo sapiens) (UniProt P07203); test: Primary qHTS Assay for Inhibitors of Recombinant Selenoprotein Glutathione Peroxidase 1 (GPX1) (AID 1845191); details: recombinant GPX1, GR-coupled NADPH fluorescence, 15 min; series mostly up to 48.8 µM; further: nearly all actives have a fitted effect of over 65% in size
Glutathione peroxidase 1 (Homo sapiens), sequence (P07203 whole entry, looked up): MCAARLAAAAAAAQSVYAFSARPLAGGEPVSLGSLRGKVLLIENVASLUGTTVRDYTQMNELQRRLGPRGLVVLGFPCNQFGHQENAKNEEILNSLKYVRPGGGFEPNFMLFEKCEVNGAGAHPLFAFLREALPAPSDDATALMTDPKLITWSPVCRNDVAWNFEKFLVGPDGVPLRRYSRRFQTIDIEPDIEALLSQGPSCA
How it was run: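 GPX1 10 nM, GR 100 nM, GSH 1 mM, NADPH 0.5 mM, CHP 0.5 mM (final). 30-min cpd preincubation, RT. Ex340/Em450 read t=0, t=15 min.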

**Q.** Which results are given for `CC(=O)O[C@H]1CC(C)(C)CC2[C@@]13[C@H](O)C[C@]1(C)[C@@]2(CCC2[C@@]4(C)CC[C@H](O[C@@H]5OC[C@H](O[C@@H]6O[C@H](CO)[C@@H](O)[C@H](O)[C@H]6O[C@@H]6OC[C@@H](O)[C@H](O)[C@H]6O)[C@H](O)[C@H]5O[C@@H]5O[C@H](CO)[C@@H](O)[C@H](O)[C@H]5O)C(C)(C)C4CC[C@]21C)O[C@@H]3O` (stereo partly specified)?
**A.** Potency [1]: 346 nM (active); Potency [2]: 1090 nM (active); Potency [3]: inactive

**Q.** What does the source list for `CC(=O)O[C@H]1C[C@@](O)(C(C)C)C2[C@@H](OC(=O)c3ccc(O)cc3)C[C@@]3(C)O[C@H]3C[C@]21C` (stereo partly specified)?
**A.** Potency [1]: inactive; Potency [2]: inactive; Potency [3]: inactive

**Q.** Which results are given for `C[C@@H]1C(=O)O[C@H](C)[C@H]1CC(=O)[C@](C)(O)[C@H]1CC[C@@]2(O)C3=CC(=O)[C@@H]4C[C@@H](O)[C@@H](O)C[C@]4(C)C3CC[C@]12C` (stereo partly specified)?
**A.** Potency [1]: inactive; Potency [2]: inactive; Potency [3]: inactive

**Q.** Which Potency [1] does the source give for `CC/C=C\[C@H](O)[C@H](O)C1=C(C)C(=O)[C@]2(O1)C(=O)N[C@@](OC)(C(=O)c1ccccc1)[C@@H]2O` here?
**A.** inactive

**Q.** What about the Potency [2] of the same molecule?
**A.** inactive

**Q.** And the Potency [3]?
**A.** inactive

**Q.** What does the source list for `CC1(C)CC2C(C1)C(C)(O)C13CC1(COC3=O)C2O` (stereo unspecified)?
**A.** Potency [1]: inactive; Potency [2]: inactive; Potency [3]: inactive

**Q.** Which outcome [1] does the source give for `CC12CCC(=O)C=C1C(O)CC1C2C(O)CC2(C)C1CC[C@]2(O)C(=O)CO` (stereo partly specified) here?
**A.** inactive [at 9.23 µM]

**Q.** What about the activity change, negative = cell killing [2] of the same molecule?
**A.** -15% [at 9.23 µM] (inactive)

**Q.** And the Potency [3]?
**A.** inactive

**Q.** Which results are given for `C[C@H]1CC[C@@]2(OC1)O[C@H]1CC3C4CC[C@H]5C[C@@H](O)[C@H](O)C[C@]5(C)C4=CC(=O)[C@]3(C)[C@H]1[C@@H]2C` (stereo partly specified)?
**A.** Potency [1]: inactive; Potency [2]: inactive; Potency [3]: inactive
